Active and inactive are the calls of the source.
Columns and labels:
Albumin (Bos taurus) = Albumin (Bos taurus) (UniProt P02769); experiment: bovine serum albumin binders on microarray, profiling panel, artefact control for SMM control protein annotation, biochemical, small-molecule microarray, Alexa647 label, 635/667 nm fluorescence (AID 1118); details: BSA-A647 binding, fluorescence 635 nm, higher = more signal;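 note: score merges 667 nm emission intensity and signal-to-noise per printed compound spot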
[1] = small-molecule microarray binders of probe aXIP, primary screen, biochemical, NeuroSMM set, 635/667 nm fluorescence (AID 1119); details: higher = more signal, called active from +8 up or from −8 down;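 note: probe is the protein aXip251-270 applied at 1 µg/mL to compound-printed slides; binding of probe to printed compounds measured as 667 nm fluorescence plus signal to noise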
[2] = small-molecule binders of probe aNOTCH3, primary screen, biochemical, small-molecule microarray, 635/667 nm fluorescence (AID 1120); details: higher = more signal;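 note: probe is a biotin-tagged antibody raised against NOTCH3 rather than NOTCH3 protein; score merges spot fluorescence near 667 nm with spot signal to noise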
[3] = small-molecule binders of probe aNOTCH2, primary screen, biochemical, small-molecule microarray, 635/667 nm fluorescence (AID 1121); details: higher = more signal;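 note: score merges feature fluorescence read at 667 nm with its signal to noise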
[4] = molecular target: Carbonic anhydrase 2 (Homo sapiens) (UniProt P00918); experiment: CAII small-molecule binders, profiling panel, biochemical, small-molecule microarray, Alexa647-labelled CAII (AID 1122); details: CAII-A647 binding fluorescence, higher = more signal
[5] = COS7 lysate on small-molecule microarray, probe aHis, 635 nm (AID 1123); details: COS7 cell lysate, fluorescence, higher = more signal;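 note: z-score combines 667nm fluorescence intensity with signal-to-noise per printed compound spot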
[6] = compound binding in COS7 lysate, probe aLAP1, primary screen, cell lysate, small-molecule microarray (AID 1124); details: probe aLAP1, fluorescence, higher = more signal;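 note: lysate comes from COS7 cells expressing LAP1 and is applied at 0.3 µg/mL; score merges spot fluorescence near 667 nm with signal-to-noise over triplicate slides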
Sam68 (KHDRBS1) = experiment: Sam68 small-molecule binders, primary screen, biochemical, small-molecule microarray, 635 nm fluorescence (AID 1125); details: small-molecule microarray binding, higher = more signal;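 note: score merges 667 nm channel intensity with signal to noise over triplicate slides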
[7] = test system: Chordin-like protein 2 (CHRDL2); experiment: CHRDL2 small-molecule binders, primary screen, biochemical, small-molecule microarray, 635 nm fluorescence (AID 1126); details: small-molecule microarray binding, fluorescence 635 nm; higher = more signal;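 note: printed compound slides probed with Chrdl2 protein at 4 µg/mL for 1 h at 4 C; score merges 667 nm emission intensity with signal to noise over three replicate slides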
[8] = molecular target: Concanavalin-A (Canavalia ensiformis) (UniProt P02866); experiment: ConA small-molecule binders, primary screen, artefact control for SMM control protein annotation, biochemical, small-molecule microarray, Alexa647 label, 635 nm (AID 1127); details: ConA-A647 binding fluorescence, higher = more signal;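 note: z combines 667 nm emission intensity with signal-to-noise across three replicate slides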
[9] = anti-His antibody binders, primary screen, artefact control for SMM control protein annotation, biochemical, small-molecule microarray, 635 nm fluorescence (AID 1128); details: anti-His Alexa647 antibody binding, higher = more signal;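 note: score merges feature fluorescence with signal-to-noise for each printed compound spot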
[10] = test system: Human papillomavirus type 1a E7 protein (residues 1-88); experiment: HPV1a E7 small-molecule binders, primary screen, biochemical, small-molecule microarray, residues 1-88, 635 nm (AID 1129); details: small-molecule microarray binding, fluorescence 635 nm; higher = more signal
[11] = molecular target: Focal adhesion kinase 1 (Homo sapiens) (UniProt Q05397); experiment: small-molecule microarray binders of FAK, primary screen, biochemical, 635/667 nm fluorescence, BSA, DTT (AID 1130); details: PTK2 binding, 635 nm fluorescence, higher = more signal;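 note: composite of spot emission at 667 nm and signal to noise over triplicate slides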
[12] = test system: Fibrinogen (Alexa647-labelled); experiment: fibrinogen binders on compound microarrays, profiling panel, artefact control for SMM control-protein annotation, biochemical, small-molecule microarray, 635/667 nm fluorescence (AID 1131); details: fibrinogen-A647 binding fluorescence, higher = more signal;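 note: z-score merges 667 nm fluorescence with per-spot signal-to-noise over triplicate slides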
[13] = molecular target: Follistatin (Homo sapiens) (UniProt P19883); experiment: follistatin binders on small-molecule microarrays, primary screen, biochemical, small-molecule microarray, 635/667 nm fluorescence (AID 1132); details: FST binding, 635 nm fluorescence, higher = more signal
[14] = molecular target: Fibroblast growth factor 2 (Homo sapiens) (UniProt P09038); experiment: FGF2 binders on small-molecule microarrays, primary screen, biochemical, small-molecule microarray, 635/667 nm fluorescence (AID 1133); details: small-molecule microarray binding, FGF2, fluorescence 635/667; higher = more signal
[15] = mitochondrial membrane potential change in A549 cells, profiling panel, cell-based, JC-1 fluorescence, basal, 24 h, 100 nL (AID 1138); details: higher = more signal;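 note: A549 lung adenocarcinoma cells under basal conditions with no added stimulus; test concentration not given here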
Lefty1 = Lefty1 binders on small-molecule microarrays, primary screen, biochemical, small-molecule microarray, 635/667 nm fluorescence (AID 1139); details: small-molecule microarray binding, fluorescence 635/667; higher = more signal
[16] = test system: wheat germ agglutinin (Triticum aestivum), Alexa647-labelled; experiment: wheat germ agglutinin binders on compound microarrays, profiling panel, artefact control for SMM control-protein annotation, biochemical, small-molecule microarray, 635/667 nm fluorescence (AID 1140); details: WGA-A647 binding, 635 nm fluorescence, higher = more signal;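 note: score merges 667 nm feature emission with signal to noise over triplicate slides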
[17] = molecular target: Luciferin 4-monooxygenase (Photinus pyralis) (UniProt P08659); experiment: firefly luciferase enzyme inhibitors, primary screen, biochemical, luminescence, purified enzyme, 2006 set (AID 1141); details: SteadyGlo luminescence, 30 min, higher = more signal, called active from +8 up or from −8 down;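 note: cell-free assay with purified firefly luciferase at 100 ng per well in PBS; test concentration not given here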
Luciferin 4-monooxygenase (Photinus pyralis), sequence (P08659 whole entry, looked up): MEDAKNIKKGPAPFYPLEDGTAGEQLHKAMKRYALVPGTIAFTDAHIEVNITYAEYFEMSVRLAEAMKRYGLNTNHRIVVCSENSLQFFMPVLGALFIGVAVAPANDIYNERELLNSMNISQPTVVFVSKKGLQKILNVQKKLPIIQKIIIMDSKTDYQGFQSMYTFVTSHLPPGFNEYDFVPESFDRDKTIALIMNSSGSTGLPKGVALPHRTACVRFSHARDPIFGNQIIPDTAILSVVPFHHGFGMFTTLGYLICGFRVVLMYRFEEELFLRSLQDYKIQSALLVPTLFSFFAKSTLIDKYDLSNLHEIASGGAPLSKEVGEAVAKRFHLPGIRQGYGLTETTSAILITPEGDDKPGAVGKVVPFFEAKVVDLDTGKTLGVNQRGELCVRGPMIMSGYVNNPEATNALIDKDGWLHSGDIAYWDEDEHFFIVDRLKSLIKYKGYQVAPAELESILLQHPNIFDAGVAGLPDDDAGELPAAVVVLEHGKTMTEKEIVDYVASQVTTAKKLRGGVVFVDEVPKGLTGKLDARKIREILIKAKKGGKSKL

Concanavalin-A (Canavalia ensiformis), sequence (P02866 whole entry, looked up): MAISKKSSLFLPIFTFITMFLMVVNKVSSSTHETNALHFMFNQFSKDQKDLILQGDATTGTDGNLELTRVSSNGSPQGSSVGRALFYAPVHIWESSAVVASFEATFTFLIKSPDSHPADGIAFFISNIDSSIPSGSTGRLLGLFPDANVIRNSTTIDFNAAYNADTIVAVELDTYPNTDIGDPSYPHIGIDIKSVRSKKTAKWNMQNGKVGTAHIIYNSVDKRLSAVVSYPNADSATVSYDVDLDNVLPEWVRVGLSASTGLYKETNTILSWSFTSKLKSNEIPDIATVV
Albumin (Bos taurus), sequence (P02769 whole entry, looked up): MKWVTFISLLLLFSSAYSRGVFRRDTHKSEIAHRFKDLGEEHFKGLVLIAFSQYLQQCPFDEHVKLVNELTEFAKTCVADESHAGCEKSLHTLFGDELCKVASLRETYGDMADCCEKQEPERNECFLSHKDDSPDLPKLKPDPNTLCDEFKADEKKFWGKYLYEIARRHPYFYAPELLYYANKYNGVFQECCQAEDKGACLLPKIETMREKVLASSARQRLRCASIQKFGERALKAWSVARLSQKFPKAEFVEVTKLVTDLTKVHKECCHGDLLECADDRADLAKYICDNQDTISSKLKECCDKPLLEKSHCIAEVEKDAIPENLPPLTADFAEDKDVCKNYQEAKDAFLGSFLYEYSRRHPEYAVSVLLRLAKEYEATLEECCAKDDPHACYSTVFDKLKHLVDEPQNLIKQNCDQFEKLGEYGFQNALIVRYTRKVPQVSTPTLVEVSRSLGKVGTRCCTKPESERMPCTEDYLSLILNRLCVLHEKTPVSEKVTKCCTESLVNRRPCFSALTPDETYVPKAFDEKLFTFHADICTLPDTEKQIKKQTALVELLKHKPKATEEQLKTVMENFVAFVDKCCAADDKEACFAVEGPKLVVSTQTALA
Follistatin (Homo sapiens), sequence (P19883 whole entry, looked up): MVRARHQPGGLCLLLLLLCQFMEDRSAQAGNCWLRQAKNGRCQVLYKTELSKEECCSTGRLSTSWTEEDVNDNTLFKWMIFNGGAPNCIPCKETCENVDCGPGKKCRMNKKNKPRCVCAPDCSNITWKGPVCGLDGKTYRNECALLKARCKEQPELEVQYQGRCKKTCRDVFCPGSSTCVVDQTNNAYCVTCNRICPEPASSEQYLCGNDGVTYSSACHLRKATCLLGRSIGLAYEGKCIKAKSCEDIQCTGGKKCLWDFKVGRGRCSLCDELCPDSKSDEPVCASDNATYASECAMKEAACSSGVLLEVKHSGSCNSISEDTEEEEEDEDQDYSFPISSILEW
Fibroblast growth factor 2 (Homo sapiens), sequence (P09038 whole entry, looked up): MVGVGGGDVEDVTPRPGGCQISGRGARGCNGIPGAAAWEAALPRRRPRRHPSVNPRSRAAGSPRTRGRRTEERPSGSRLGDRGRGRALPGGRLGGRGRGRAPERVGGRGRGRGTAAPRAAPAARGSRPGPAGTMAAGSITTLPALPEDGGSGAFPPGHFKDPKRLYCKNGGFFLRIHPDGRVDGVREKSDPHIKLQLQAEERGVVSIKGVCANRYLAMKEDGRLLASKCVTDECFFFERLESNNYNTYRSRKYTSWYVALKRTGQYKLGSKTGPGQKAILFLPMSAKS
Focal adhesion kinase 1 (Homo sapiens), sequence (Q05397 whole entry, looked up): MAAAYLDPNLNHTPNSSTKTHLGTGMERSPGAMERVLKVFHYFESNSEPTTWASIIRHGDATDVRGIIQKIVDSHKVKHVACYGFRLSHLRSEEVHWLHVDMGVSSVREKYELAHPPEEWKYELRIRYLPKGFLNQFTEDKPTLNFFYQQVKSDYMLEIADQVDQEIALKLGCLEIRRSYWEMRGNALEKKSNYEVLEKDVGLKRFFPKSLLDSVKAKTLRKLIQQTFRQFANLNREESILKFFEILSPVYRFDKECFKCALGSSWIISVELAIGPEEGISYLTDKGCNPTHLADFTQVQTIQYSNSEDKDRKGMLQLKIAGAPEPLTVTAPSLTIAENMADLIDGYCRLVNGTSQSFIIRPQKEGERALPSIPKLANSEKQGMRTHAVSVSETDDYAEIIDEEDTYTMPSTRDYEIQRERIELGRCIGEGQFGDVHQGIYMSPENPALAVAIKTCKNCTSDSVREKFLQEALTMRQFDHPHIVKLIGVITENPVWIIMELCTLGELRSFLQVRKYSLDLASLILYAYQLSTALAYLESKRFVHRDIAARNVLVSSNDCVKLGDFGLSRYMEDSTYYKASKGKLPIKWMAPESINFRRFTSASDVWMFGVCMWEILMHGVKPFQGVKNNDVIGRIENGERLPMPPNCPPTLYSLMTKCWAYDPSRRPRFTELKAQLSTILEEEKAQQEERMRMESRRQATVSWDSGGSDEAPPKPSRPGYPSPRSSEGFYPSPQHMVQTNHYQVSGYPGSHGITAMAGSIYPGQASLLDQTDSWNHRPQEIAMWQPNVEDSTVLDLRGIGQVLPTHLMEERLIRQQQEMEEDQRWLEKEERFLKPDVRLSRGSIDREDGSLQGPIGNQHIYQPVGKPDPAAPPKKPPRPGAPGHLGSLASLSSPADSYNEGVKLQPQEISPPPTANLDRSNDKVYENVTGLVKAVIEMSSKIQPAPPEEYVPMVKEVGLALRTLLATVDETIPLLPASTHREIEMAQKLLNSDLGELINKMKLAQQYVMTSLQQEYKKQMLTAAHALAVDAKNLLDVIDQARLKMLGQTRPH

Row | SMILES | composite z-score (Albumin (Bos taurus)) | composite Z-score [1] | composite z-score [2] | composite z-score [3] | composite z-score [4] | composite z-score [5] | composite z-score [6] | composite z-score (Sam68 (KHDRBS1)) | composite z-score [7] | composite z-score [8] | composite z-score [9] | composite z-score [10] | composite z-score [11] | composite z-score [12] | composite z-score [13] | composite z-score [14] | z-score [15] | composite z-score (Lefty1) | composite z-score [16] | z-score [17]
1 | CC(C)C[C@@H]1NC(=O)[C@@H]2C[C@H](C(=O)NCCCCCNC(=O)CS)[C@H](c3cccc(OCCO)c3)N2C1=O | -1.16 | 0.262 (inactive) | 0.0469 | -0.0624 | 0.588 | 1.47 | -0.383 | 1.31 | 0.767 | 1.18 | 2.82 | 1.18 | 1.35 | 0.837 | 1.38 | 1.3 | -0.018 | 1.13 | 1.23 | -2.15 (inactive)
2 | O=C1c2ccccc2[C@@]2(Cc3ccccc3N(CC(F)(F)F)C2=O)[C@H](c2ccc(CO)cc2)N1Cc1ccccc1C(F)(F)F | -1.22 | 0.112 (inactive) | -0.0647 | -0.159 | 0.272 | -0.229 | 0.134 | -0.142 | -2.04 | -1.83 | -1.58 | -2.19 | -0.795 | -1.47 | -2.04 | -0.882 | 0.972 | -1.87 | -1.69 | -0.903 (inactive)
